Among the data in PubChem BioAssay (NCI) are growth values, retold here.

SMILES strings stand for the structures. Compounds without any hit were thinned out: in the full panel of roughly 83,000, 20% have a hit.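 The test compound was applied at a single concentration to cells in 96-well plates for 48 hours, and percent growth was recorded.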 A number with no mark means an inactive call. The source made the active and inactive calls. The calls were made as follows: active = growth percent below 10; inactive = the rest.

Assay in all cases: NCI-60 one-dose screen, 48 h (100 = growth as untreated, 0 = no growth, -100 = all killed)
Common to all, as to settings: 10 µM

The subject of test [1] is HCT-15 colon.
Test [2] deals with HT29 colon.
Test [3] has as its system SNB-75 CNS.
For test [4], the system named is SNB-19 CNS.
In test [5] the test system is U251 CNS.
The subject of test [6] is PC-3 prostate.
The subject of test [7] is SK-MEL-5 melanoma.
In test [8] the test system is UACC-62 melanoma.
The test system of test [9] is LOX IMVI melanoma.
Test [10] concerns SK-MEL-28 melanoma.
Test [11] deals with SK-MEL-2 melanoma.
Test [12] relates to EKVX NSCLC.
Test [13] relates to SN12C renal.
Test [14] deals with UO-31 renal.
Test [15] concerns TK-10 renal.
Test [16] relates to ACHN renal.
The test system of test [17] is CAKI-1 renal.
Test [18] deals with A498 renal.
The subject of test [19] is CCRF-CEM leukemia.
Test [20] relates to MOLT-4 leukemia.

Consider `COc1ccc(C(=O)CSc2nnc(-c3c[nH]c4ccccc34)n2-c2ccccc2)cc1`, for which the growth was 73.3% in test [1]; 83.1% in [2]; 15% in [3]; 29.8% in test [4]; 34.4% in [5]; 50.3% in test [6]. In addition, the growth was 81.3% in test [7]; 25.8% in [8]; 43.5% in [9]; 49.7% in [10]; 72% in test [11]; 29.3% in [12]. Also, the growth was 44.4% in [13]; 32.6% in [14]; 63.9% in test [15]; 22.8% in test [16]; 61.5% in test [17]; 111% in test [18]. Moreover, the growth is 82.5% in test [19] and 82.1% in test [20].

Turning to `O=S(=O)(Nc1ncccn1)c1ccc(-n2c(-c3ccccc3)nc(-c3ccccc3)c2-c2ccccc2)cc1`, the growth in [1] was 80.7%; in [2], 105%; in test [3] it was 77.2%; in [4], 82.3%; in test [5], 81.5%; in test [6], 67.8%. The growth in test [7] is 76.1%; in test [8], 83.7%; in test [9], 85.7%; in [10], 105%; in [11] it was 106%; in test [12], 76.9%. For the same compound, the growth is 92.4% in [13]; 62.2% in test [14]; 94.6% in [15]; 97.3% in [16]; 84.2% in test [17]; 81.9% in test [18]. The growth in test [19] was 75.7%; in test [20] it was 92.1%.

On to `C=CCn1c(SCC(=O)Nc2ccc(C(=O)/C=C/c3ccccc3)cc2)nnc1-c1c[nH]c2ccccc12`, for which the growth is -57.2% (active) in test [1]; -31.5% (active) in test [2]; 82.3% in test [3]; 54.1% in [4]; -52.5% (active) in [5]; 39.4% in test [6]. For the same compound, the growth in test [7] was 27.7%; in test [8], 47%; in [9], -100% (active); in test [10], 68.5%; in [11], 58.3%; in test [12], 40.9%. Further, the growth in test [13] is 68.3%; in test [14], 31.2%; in test [15], 89.2%; in test [16] it was 52.2%; in test [17], 57.3%; in [18] it was 109%. In addition, the growth in test [19] is 55.4%; in [20], 33.2%.

Regarding `O=C(CSc1nnc(-c2c[nH]c3ccccc23)n1-c1ccccc1)Nc1ccc(C(=O)/C=C/c2ccc(Br)cc2)cc1`, the growth in [1] is 68.1%; in [2], 86.6%; in test [3] it was 86.6%; in test [4] it was 77%; in test [5] it was 81.6%; in test [6], 66%. Moreover, the growth in [7] is 90.5%; in test [8], 66.4%; in [9], 81.6%; in test [10], 94%; in test [11], 101%; in [12], 67.4%. The growth is 89.5% in [13]; 52.9% in test [14]; 97.7% in test [15]; 78% in test [16]; 76% in test [17]; 106% in test [18]. In addition, the growth in test [19] was 90.9%; in [20], 57.1%.

As for `COc1ccc2ncc(C#Cc3cncc(C(=O)Nc4ccc(CN5CCN(C)CC5)c(C(F)(F)F)c4)c3)n2n1`, the growth in [1] is -91.3% (active); in test [2], -51.8% (active); in test [3], -91.1% (active); in test [4], -86.2% (active); in test [5], -59.8% (active); in test [6], -59.6% (active). Besides, the growth was -100% (active) in test [7]; -79.6% (active) in [8]; -94.6% (active) in [9]; -91.8% (active) in test [10]; -55.3% (active) in test [11]; -99.7% (active) in [12]. The growth is -93.5% (active) in [13]; -90.1% (active) in [14]; -76% (active) in test [15]; -98.3% (active) in test [16]; -75.8% (active) in test [17]; 31.7% in test [18]. Further, the growth in test [19] is 2.67% (active); in [20], -26.7% (active).

For `Cc1ccc(/C=C/C(=O)c2ccc(NC(=O)CSc3nnc(-c4c[nH]c5ccccc45)n3-c3ccccc3)cc2)cc1`, the growth in test [1] was 79.5%; in [2], 100%; in test [3] it was 91.5%; in test [4], 87.9%; in [5] it was 78.5%; in test [6] it was 71.8%. Besides, the growth was 94% in test [7]; 75.8% in [8]; 78.4% in [9]; 99.1% in test [10]; 90.5% in [11]; 77% in test [12]. Moreover, the growth in test [13] is 76.1%; in test [14] it was 55.3%; in test [15], 107%; in [16] it was 78.3%; in test [17], 80.6%; in test [18] it was 111%. Besides, the figures for the growth in test [19] and in test [20] were 93.7% and 68.3%, respectively.

Consider `CS(=O)(=O)Nc1ccc(-c2ccc3c(c2)ncn3-c2ccc(NC(=O)Nc3ccc(Cl)c(C(F)(F)F)c3)cc2)cc1`, for which the growth in [1] is -91.3% (active); in test [2], -84.1% (active); in test [3] it was -42% (active); in [4], -89.3% (active); in test [5], -87.4% (active); in test [6] it was -57.5% (active). Besides, the growth is -97.7% (active) in test [7]; -85.8% (active) in test [8]; -97% (active) in [9]; -78.1% (active) in [10]; -83% (active) in test [11]; -60.3% (active) in test [12]. Also, the growth in test [13] is -68.7% (active); in test [14] it was -65.1% (active); in test [15], -6.45% (active); in test [16], -63.7% (active); in test [17], -55.2% (active); in test [18], -85.9% (active). Also, the growth in test [19] was -31.7% (active); in test [20], -36.8% (active).

As to `O=C(Nc1nc2ccc([N+](=O)[O-])cc2s1)Nc1ccccc1I`, the growth in test [1] was 1.19% (active); in test [2], 1.95% (active); in [3] it was -1.46% (active); in test [4] it was 10.5%; in [5], 2.73% (active); in test [6], 9.44% (active). Besides, the growth in test [7] is -78.5% (active); in [8] it was 3.63% (active); in test [9] it was 9.2% (active); in test [10], 15.8%; in test [11], -21.6% (active); in test [12] it was -8.48% (active). In addition, the growth was 1.18% (active) in test [13]; 0.855% (active) in test [14]; 10.8% in test [15]; -0.408% (active) in test [16]; -19.5% (active) in [17]; -8.67% (active) in [18]. Besides, the growth was 3.88% (active) in test [19] and 1.39% (active) in [20].
